PubChem BioAssay AID623901 (Broad Institute, 2012)
Several values for one entry are separate records, joined by “and”; a condition that tells them apart may be missing. Equal entries are not always repeated. The campaign covered roughly 340,000 compounds. About 470 (0.14%) were called active.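 Rule for the calls: active = mean activation of 30% or more, with every replicate also reaching 30%; inconclusive = mean activation of 30% or more but some replicate falls short; inactive = the rest.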 Shown is part of a subset that was picked to be rich in actives.

Experiment: miR-122 suppressors via Renilla sensor increase, primary screen, cell-based, Huh7 psiCHECK-miR122, Renilla luciferase, single point (AID 623901);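 note: 0% = median of neutral control wells and 100% = median of positive control wells; higher luciferase signal means stronger suppression of miR-122 activity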
Conditions: 48 h, at 12.5 µM, active compounds read high

activation, active:
COc1cccc(S(=O)(=O)N(C)C[C@@H]2Oc3cc(C4=CCCCC4)ccc3S(=O)(=O)N([C@H](C)CO)C[C@H]2C)c1 36.2%

activation, inactive:
O=C(NCCCn1ccnc1)c1cc(-c2ccccc2)on1 -98.4%
CC(C)CNS(=O)(=O)c1ccc(OCC(=O)Nc2ccc3c(c2)OCO3)c(Cl)c1 -303%
CCC(=O)N(C)C[C@H]1Oc2ncc(C#C[C@@H](C)O)cc2C(=O)N([C@@H](C)CO)C[C@H]1C 2.8%
CCC(=O)Nc1ccc2c(c1)OC[C@H](C)N(C(=O)c1ccncc1)C[C@H](C)[C@H](OC)CN(C)C2=O -2.72%
Cc1ccc(-c2cnc3c(c2)C(=O)N([C@@H](C)CO)C[C@@H](C)[C@H](CN(C)Cc2ccccc2F)O3)cc1 -34.6%
C[C@@H]1CN([C@H](C)CO)C(=O)c2cc(-c3ccccc3F)cnc2O[C@H]1CN(C)C(=O)NC1CCCCC1 -3.04%
CC(C)C#Cc1ccc2c(c1)O[C@@H](CN(C)C(=O)NC(C)C)[C@H](C)CN([C@H](C)CO)S2(=O)=O -66.1%
COc1ccc(-c2cc(NC(C)=O)c3ncc(-c4cc(OC)c(OC)c(OC)c4)n3c2)cn1 -107%
C[C@@H]1CN([C@H](C)CO)C(=O)c2cc(-c3cccc(F)c3)cnc2O[C@H]1CN(C)C(=O)Nc1ccccc1F -3.89%
CNC[C@@H]1Oc2cc(-c3ccccc3OC)ccc2S(=O)(=O)N([C@H](C)CO)C[C@H]1C -5.6%
C[C@H]1CN([C@@H](C)CO)S(=O)(=O)c2ccc(C#CCN(C)C)cc2O[C@H]1CN(C)C(=O)CN(C)C 8.35%
CCOc1ccc(Br)cc1S(=O)(=O)Nc1cccc(S(=O)(=O)N(CC)CC)c1 -110%
CCC(=O)N(C)C[C@@H]1Oc2ncc(C#C[C@H](C)O)cc2C(=O)N([C@@H](C)CO)C[C@@H]1C -1.06%
COc1ccccc1C#Cc1ccc2c(c1)O[C@@H](CN(C)Cc1cncnc1)[C@H](C)CN([C@@H](C)CO)S2(=O)=O 8.43%
C[C@@H]1CN([C@H](C)CO)C(=O)c2cc(C#Cc3ccccn3)cnc2O[C@H]1CN(C)CC1CCOCC1 -7.38%
COc1ccc(C#Cc2cnc3c(c2)C(=O)N([C@@H](C)CO)C[C@H](C)[C@@H](CN(C)CC2CCOCC2)O3)cc1 0.272%
C[C@H](CO)N1C[C@H](C)[C@@H](CN(C)C(=O)Cc2ccncc2)Oc2ncc(C#CCN(C)C)cc2C1=O 3.61%
CCOc1ccccc1N1CCN(C(=O)c2ccc3[nH]c(C)c(C)c3c2)CC1 -100%
CCC(=O)Nc1ccc2c(c1)C(=O)N(C)C[C@@H](OC)[C@@H](C)CN(Cc1ccccc1OC)[C@H](C)CO2 -2.97%
C[C@H]1CN([C@@H](C)CO)C(=O)c2cc(C3=CCCCC3)cnc2O[C@@H]1CN(C)C(=O)Cc1ccccc1 -4.91% and -1.39%
CCCN(C)C[C@H]1Oc2ncc(-c3ccccc3OC)cc2C(=O)N([C@H](C)CO)C[C@@H]1C 6.19%
